Shown is part of a subset that was picked to be rich in hits.
IL1B secr inh = inhibitors of inflammasome signaling (IL-1 beta secretion). 360,000 tested, 4.7% active. THP-1 LPS/ATP IL-1B secretion, AlphaLISA, 16 h; active compounds read low. activity change, % at 57.5 µM. AID 743279; in the data active means activity change below about -50%; inconclusive means mostly about -30% to -49%
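THP-1 cells pretreated 1 hr with compounds (up to 57.5 uM final), then stimulated with LPS (250 ng/mL final) plus ATP (1.25 mM final); secreted IL-1B measured by AlphaLISA after 16 hr, decreased signal indicating inhibition.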
DT40 TDP1 CPT = growth inhibition of DT40 Tdp1-/-;hTDP1 cells with camptothecin (screen for TDP1 inhibitors). chicken DT40 Tdp1-/-;hTDP1 cells + 20 nM CPT, ATP luminescence, 48 h. Potency, µM (titrated, usually from 46.2 µM), for the others: at the top dose activity change, negative = growth inhibition, most hits filed as inhibitors. 420,000 tested, 12% active; further: potency means the concentration at half of the fitted maximal effect; nearly all actives have a fitted effect of over 55% in size
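Cell growth measured by CellTiter-Glo luminescence after a minimum 48 h, 37 C compound exposure with 20 nM CPT in Tdp1-knockout DT40 cells stably expressing hTDP1, seeded 400/well; qHTS titration format.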
HT1080 IDH1KD tx = HT-1080 IDH1 knockdown cell toxicity (counter line); HT-1080 IDH1 knockdown viability, ATP luminescence, 48 h; 360,000 tested, 2% active; AID 686971; Potency, µM (doses to about 46.1 µM), for inactives: at the top dose activity, negative = toxicity, most hits filed as cytotoxic;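 further: potency means the concentration at half of the fitted maximal effect; 0% = DMSO wells and -100% = cell-free medium wells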
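IDH1KD HT-1080 cells, 750/well, RPMI + 5% FBS; compound pinned after 2 h settling; 48 h, 37 °C; CellTiter-Glo luminescence; % activity normalised to DMSO and no-cell wells; curves fitted, classed by r2 and efficacy.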
HT1080-NT tox = kills 2HG-producing HT-1080-NT fibrosarcoma cells | HT-1080-NT fibrosarcoma viability, CellTiter-Glo ATP luminescence, 48 h | Potency, µM (doses to about 46.1 µM), for inactives: top-dose activity, negative = less viability, actives largely listed as cytotoxic | 360,000 tested, 1.6% active;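 further: NT is the 2HG producing partner of a matched IDH1 knockdown line; potency means the concentration at half of the fitted maximal effect; 0% = DMSO-treated cells and -100% = media-only wells without cells; nearly all actives have a fitted effect of over 55% in size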
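Toxicity toward the 2HG-producing NT line was scored as %Activity, normalised to DMSO and no-cell wells, from CellTiter-Glo luminescence after 48 hours' treatment.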
DT40 TDP1 no CPT = qHTS for Inhibitors of human tyrosyl-DNA phosphodiesterase 1 (TDP1): qHTS in cells in absence of CPT. 420,000 tested, 15% active. Potency, µM (doses to about 46.2 µM), for inactives: at the highest dose activity change, negative = growth inhibition, most hits filed as inhibitors. DT40 Tdp1-/- hTDP1 cells, no CPT, ATP luminescence, 48 h; further: potency means the concentration at half of the fitted maximal effect; nearly all actives have a fitted effect of over 55% in size
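Camptothecin absent (DMSO only). Human TDP1-complemented DT40 knockout cells, 400 cells/well, 37 °C for minimum 48 hr; ATP measured via CellTiter-Glo, 30 min dark incubation, luminescence.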
12-LOX inh = inhibitors of human 12S-lipoxygenase ALOX12. 580,000 tested, 1.1% active. purified 12hLO, xylenol orange hydroperoxide absorbance. P18054. Potency, µM (top dose mostly 108 µM), for inactives: top-dose activity change, negative = inhibition, most hits filed as inhibitors; further: potency means the concentration at half of the fitted maximal effect
Target sequence (P18054 whole entry, looked up): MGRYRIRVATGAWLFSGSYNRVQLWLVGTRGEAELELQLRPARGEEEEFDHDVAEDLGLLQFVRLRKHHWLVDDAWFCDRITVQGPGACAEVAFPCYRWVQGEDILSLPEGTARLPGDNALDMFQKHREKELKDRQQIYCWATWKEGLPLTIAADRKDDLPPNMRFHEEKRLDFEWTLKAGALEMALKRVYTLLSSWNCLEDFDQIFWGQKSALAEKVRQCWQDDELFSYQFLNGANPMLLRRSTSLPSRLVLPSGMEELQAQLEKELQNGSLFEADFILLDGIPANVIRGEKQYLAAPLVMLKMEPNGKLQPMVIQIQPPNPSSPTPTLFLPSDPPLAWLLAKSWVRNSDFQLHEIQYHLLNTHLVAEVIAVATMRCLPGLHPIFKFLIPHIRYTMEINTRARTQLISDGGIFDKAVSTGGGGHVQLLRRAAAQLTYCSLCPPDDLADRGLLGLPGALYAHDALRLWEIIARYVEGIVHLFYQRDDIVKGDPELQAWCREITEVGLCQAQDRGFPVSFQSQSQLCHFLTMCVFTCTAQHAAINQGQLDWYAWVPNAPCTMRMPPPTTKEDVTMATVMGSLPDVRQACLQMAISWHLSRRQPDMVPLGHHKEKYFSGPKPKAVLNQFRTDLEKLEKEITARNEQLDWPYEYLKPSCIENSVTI
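Purified human 12hLO at 150 nM in 25 mM Hepes, 0.01% Triton X-100, pH 7.0, preincubated 15 min at room temperature with compound. Reaction started with 40 uM arachidonic acid, 30 min at room temperature. Hydroperoxide measured by Fe-xylenol orange, 573/405 nm absorbance ratio.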
* = called active by the depositor; ? = inconclusive; . = not tested or not shown; ! = a repeat was not active; [ ] = dose if it differs, or a comment. Unless noted, the call rests on the fitted dose curve; in most records, active means well fitted curve in the direction sought with a large enough effect; inconclusive means small, poorly fitted or top-dose-only effect, or another doubt; inactive means no such curve, though single readings can be large; an effect the other way counts as inactive or inconclusive. Unless noted, on the % scale 0 is the no-effect control and ±100 the full control effect.

SMILES	IL1B secr inh	DT40 TDP1 CPT	HT1080 IDH1KD tx	HT1080-NT tox	DT40 TDP1 no CPT	12-LOX inh
CCCNC(=O)C1(C)CCN(Cc2cc(C(F)(F)F)ccc2Cl)C1 (stereo not given)	40	23µM*	10%	11%	15µM*	-6%
COc1ccc(S(=O)(=O)N/N=C(/C)c2ccncc2)c(OC)c1	?	?	1%	1%	9%	-20%
CCOc1ccc(S(=O)(=O)Nc2ccc3oc(C)c(C(=O)OCCOC)c3c2)cc1	.	1.8µM*	.	.	1.5µM*	?
COc1ccccc1OCCNC(=O)C1Cn2cccc2C(=O)N1Cc1cccnc1 (stereo not given)	.	.	.	.	.	34%
COCOCCn1cc(CN2CCS(=O)(=O)N(Cc3ccc(-c4ccc(OC)nc4)cc3)C(C)C2=O)nn1 (stereo not given)	-2	-13%	-3%	-2%	-19%	?
NS(=O)(=O)c1ccc(NC(=O)c2cc(Cl)sc2Cl)cc1	?	-18%	-3%	-2%	7%	26%
CN(CCOc1ccc(Cl)cc1)C(=O)CSc1nnc(-c2ccncc2)n1C	.	.	.	.	.	-6%
Cn1cc(C(=O)c2cccc(Cl)c2)cc1/C=N\O	-64*	1%	3%	-8%	-19%	-10%
CCN(CC)S(=O)(=O)c1cccc(-c2n[nH]c(=S)n2CC(C)C)c1	35	-16%	-3%	3%	?	32µM*
C=CCC1C=C(Cc2ccccc2)CC(CC=C)N1 (stereo not given)	-3	18µM*	-17%	-2%	23µM*	-7%
CN=c1sc2c(n1C)C(=O)c1ccccc1C2=O	?	4.1µM*	?	18µM*	5.8µM*	0%
Cn1c(=O)c2c(nc(NCCc3ccccc3)n2Cc2ccc(Br)cc2)n(C)c1=O	.	.	.	.	.	0%
CC(C)n1nccc1N(Cc1ccc(Cl)cc1)S(=O)(=O)c1ccccc1	-71*	-29%	-22%	-23%	?	0%
O=C(Nc1ccc(Cl)c(Cl)c1)c1ccc2c(c1)OCO2	-7	14%	-7%	-11%	?	0%
COc1cc(Cl)c(C)cc1NC(=O)CSC	1	-2%	2%	14%	4%	0%
Cc1ccc(OCC(=O)c2cc(C)c(C)cc2C)c([N+](=O)[O-])n1	36	3.7µM*	?	?	8.2µM*	0%
CC(=O)Nc1ccc(CN(C)c2c(C)nc3ccc(C(=O)Nc4ccc(Cl)c(Cl)c4)cn23)cc1	-53*	?	?	?	?	15%
O=C(Cc1ccccc1)NCCC1CCN(C(=O)Nc2ccccc2)CC1	.	.	.	.	.	43%
Cc1cccc(C)c1N1C(=O)c2ccccc2NC(=O)C1C(=O)Nc1ccc(N2CCOCC2)cc1 (stereo not given)	12	?	9%	-1%	15µM*	-1%
CCCN(CCC)C1=CC(=[N+]2CCCC2)CC(C)(C)C1	?	0.21µM*	2.3µM*	2.1µM*	0.13µM*	?
CC(=O)CC1(O)C(=O)N(Cc2ccccc2)c2ccccc21 (stereo not given)	14	?	0%	1%	?	6%
CCN(CC)CCCNC(=O)C1CCN(c2ncnc3c2sc2cccc(F)c23)CC1	?	?	?	?	?	-1%
Nc1ccc2nc(-c3ccccc3)c(-c3ccccc3)nc2c1	31	?	-2%	-4%	21µM*	-22%
Cc1ccc(CN2CCC(Cc3nnc(CO)n3-c3ccccc3)CC2)o1	.	.	.	.	.	7%
CC12CCC(=O)N1C(C(=O)Nc1ccc(Cl)c(S(=O)(=O)N3CCCCC3)c1)CS2 (stereo not given)	5	?	-1%	4%	?	-15%
SMILES	IL1B secr inh	DT40 TDP1 CPT	HT1080 IDH1KD tx	HT1080-NT tox	DT40 TDP1 no CPT	12-LOX inh
CCN(c1ccc(OC)cc1)S(=O)(=O)c1nnc(NC(=O)c2ccccc2Cl)s1	-17	?	-25%	-4%	16µM*!	-23%
O=C(c1n[nH]c(=O)c2ccccc12)N1CCc2sccc2C1	.	.	.	.	.	-23%
CCOC(=O)C1=C(C)N(c2ccc3c(c2)OCO3)C(=O)NC1c1cccc(F)c1 (stereo not given)	.	.	.	.	.	-6%
CC(C)c1onc(C(=O)N2CCCCC2)c1[N+](=O)[O-]	-65*	-19%	0%	0%	?	0%
Oc1c(N=Nc2ccccc2)sc2ccccc12	0	-18%	-8%	-9%	-26%	-21%
CCN(CC)S(=O)(=O)c1cc(NC(=O)C(C)N(C)CC(=O)Nc2c(C)cccc2C)ccc1C (stereo not given)	-3	26µM*	-4%	-2%	18µM*	0%
CNC(C)c1ccccc1F (stereo not given)	.	.	.	.	.	3%[12.5 µM]
CCOC(=O)c1c(Nc2cccc(C(=O)OC)c2)nnc(-c2ccccc2)c1-c1ccccc1	.	?	.	.	?	-29%
CCn1c(O)c(N=NC(=O)CNC(=O)c2ccccc2F)c2ccccc21	0	?	?	?	?	-15%
Cc1ccccc1Nc1nc(N)nc(CSc2nc3ccccc3c(=O)n2CCCO)n1	-3	?	-20%	?	18µM*	12%
O=S(=O)(NCC(c1ccco1)N1CCOCC1)c1ccc(F)cc1 (stereo not given)	.	-12%	.	.	-10%	-9%
CCCCCn1c(=O)[nH]c2cc(C(=O)NCCN3CCC(C)CC3)ccc2c1=O	-4	-4%	10%	3%	?	.
COc1ccc(OC)c(CCNC(=O)CCn2c(=O)c3cccn3c3cccnc32)c1	.	?	.	.	16µM*	-23%
Cc1ccc(NC(=O)N2C[C@@H](Oc3cccnc3)C[C@H]2C(=O)N2CCOCC2)cc1C	.	.	.	.	.	36%
CCc1ccc(CNC(=O)c2c(C)oc3ncnc(N4CCOCC4)c23)cc1	.	13µM*	.	.	?	-11%
O=S(=O)(Nc1ccccc1N1CCCCC1)c1ccc(Cl)s1	35	10µM*	-1%	-11%	8.2µM*	0%[57.4 µM]

Compound activity as filed in PubChem BioAssay.
